Pol iota inh = qHTS for Inhibitors of Polymerase Iota | 390,000 tested, 1% active | DNA polymerase iota (Homo sapiens), Q9UNA4 | Potency, µM (series often up to 115 µM), without a hit: top-dose activity, negative = inhibition, most hits filed as inhibitors | Pol iota fluorescent replication assay, 10 min; further: potency means the concentration at half of the fitted maximal effect
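Pol iota at 10 nM preincubated 15 min with compounds at room temperature; reaction started with fluorescent substrate, 50 nM final. Fluorescence read kinetically at 0 and 10 min; buffer-only wells as negative control.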
GLS inh = qHTS for Inhibitors of Glutaminase (GLS). Glutaminase kidney isoform, mitochondrial (Homo sapiens), O94925. GLS enzymatic activity, qHTS titration. Potency, µM (series often up to 45.5 µM), for inactives: top-dose activity change, negative = inhibition, hits mostly inhibitors. 410,000 tested, 0.21% active; further: potency means the concentration at half of the fitted maximal effect; on the % scale 0 is the no-effect control and ±100 the full control effect
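Human kidney-isoform GLS in 45 mM KH2PO4 pH 8.2, 0.02% Tween-20, with compound, started with 1mM L-Glutamine (added stock). Glutamate oxidase/HRP/Amplex red coupled fluorescence read at start and after 30 min at RT.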
Pol eta inh-1 = qHTS for Inhibitors of Polymerase Eta; recombinant Pol eta, fluorescent DNA replication assay; 390,000 tested, 1.2% active; DNA polymerase eta (Homo sapiens), Q9Y253; Potency, µM (highest dose often 114 µM), for inactives: at the top dose activity change, negative = inhibition, most hits filed as inhibitors; AID 588591, 2011; further: potency means the concentration at half of the fitted maximal effect; on the % scale 0 is the no-effect control and ±100 the full control effect
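Pol eta (10 nM) was preincubated with compounds for 15 min at room temperature, after which fluorescent replication substrate (50 nM final) was added to start the reaction. Fluorescence was read kinetically at 0 and 10 min.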
Pol beta inh = qHTS Assay for Inhibitors of DNA Polymerase Beta. P06746. Pol beta primer extension/strand displacement, fluorescence kinetic. Potency, µM (series often up to 114 µM), inactives show at the highest dose activity change, negative = inhibition, usual class: inhibitors. 340,000 tested, 1.3% active; further: potency means the concentration at half of the fitted maximal effect; on the % scale 0 is the no-effect control and ±100 the full control effect
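Pol beta (10 nM) was preincubated with compound for 15 min at room temperature. The reaction was then started with 50 nM substrate and read immediately and after a further 10 min at room temperature.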
Pol kappa inh-1 = qHTS for Inhibitors of Polymerase Kappa; DNA polymerase kappa (Homo sapiens), Q9UBT6; purified Pol kappa, fluorescent DNA synthesis assay, 10 min; Potency, µM (top dose mostly 107 µM), without a hit: at the highest dose activity, negative = inhibition, usual class: inhibitors; 400,000 tested, 0.53% active; AID 588579, 2011; further: potency means the concentration at half of the fitted maximal effect; on the % scale 0 is the no-effect control and ±100 the full control effect
Target sequence (Q9UBT6 whole entry, looked up): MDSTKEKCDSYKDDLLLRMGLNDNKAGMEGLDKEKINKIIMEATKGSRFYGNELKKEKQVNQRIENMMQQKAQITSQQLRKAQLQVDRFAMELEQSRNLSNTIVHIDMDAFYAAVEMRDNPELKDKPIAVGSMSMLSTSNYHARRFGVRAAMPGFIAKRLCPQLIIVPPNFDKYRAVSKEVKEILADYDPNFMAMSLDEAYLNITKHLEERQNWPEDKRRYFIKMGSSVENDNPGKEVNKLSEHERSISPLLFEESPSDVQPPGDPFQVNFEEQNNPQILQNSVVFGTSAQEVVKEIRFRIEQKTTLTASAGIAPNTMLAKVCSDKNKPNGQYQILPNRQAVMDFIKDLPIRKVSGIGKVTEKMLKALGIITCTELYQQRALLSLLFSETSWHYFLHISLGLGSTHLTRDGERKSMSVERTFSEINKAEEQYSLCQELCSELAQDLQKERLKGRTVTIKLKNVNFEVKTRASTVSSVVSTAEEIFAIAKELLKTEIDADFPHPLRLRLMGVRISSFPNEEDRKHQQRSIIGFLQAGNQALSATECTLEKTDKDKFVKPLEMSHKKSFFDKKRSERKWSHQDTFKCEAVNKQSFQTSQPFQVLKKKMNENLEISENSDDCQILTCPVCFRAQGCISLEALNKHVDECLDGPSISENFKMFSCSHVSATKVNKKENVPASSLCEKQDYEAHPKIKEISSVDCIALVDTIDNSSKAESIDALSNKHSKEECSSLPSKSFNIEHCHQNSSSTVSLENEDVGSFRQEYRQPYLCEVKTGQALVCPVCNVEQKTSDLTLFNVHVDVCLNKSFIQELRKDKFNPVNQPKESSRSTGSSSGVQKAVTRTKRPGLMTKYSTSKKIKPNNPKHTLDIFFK
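Enzyme at 10 nM met test compounds for 15 min at room temperature. Substrate addition (50 nM final) began the reaction, which was monitored by fluorescence at 0 and 10 min.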
APE1 inh-1 = qHTS Assay for Inhibitors of the Human Apurinic/apyrimidinic Endonuclease 1 (APE1) | DNA repair nuclease/redox regulator APEX1 (Homo sapiens), P27695 | recombinant APE1, TAMRA/BHQ-2 abasic DNA cleavage fluorescence | Potency, µM (highest dose often 65.8 µM), for inactives: top-dose activity change, negative = inhibition, usual class: inhibitors | 350,000 tested, 0.35% active;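 further: potency means the concentration at half of the fitted maximal effect; plate controls were vehicle for no effect and reference inhibitor for full effect; nearly all actives have a fitted effect of over 55% in size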
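Endonuclease cleavage of a quenched abasic-site DNA duplex (50 nM) by APE1 (0.75 nM) was tracked by TAMRA dequenching. Compounds were preincubated with enzyme 15 min at room temperature; data normalized to buffer-only and DMSO wells plus NSC13755 control.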
APE1 dye cs = Counterscreen for APE1 Inhibitors: Fluorescent Dye Displacement Assay; shares compounds with APE1 inh-1; Potency, µM (series often up to 28.5 µM), for the others: at the top dose activity change, negative = inhibition, usual class: inhibitors; AID 2564, 2010; DNA fluorescent dye displacement counterscreen, fluorescence; 480 tested, 7% active;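 further: loss of thiazole orange fluorescence as the dye is displaced from duplex DNA; potency means the concentration at half of the fitted maximal effect; 0% = ThO with dsDNA and no compound and -100% = ThO without dsDNA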
EndoIV counter = Counterscreen for APE1 Inhibitors: qHTS Assay for Inhibitors of Endonuclease IV | shares compounds with APE1 inh-1 | E. coli Endo IV, fluorogenic AP-site DNA cleavage | Potency, µM (doses to about 27.1 µM), inactives show top-dose activity change, negative = inhibition, hits mostly inhibitors | 560 tested, 4% active;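 further: potency means the concentration at half of the fitted maximal effect; plate controls were uninhibited enzyme wells for no effect and no enzyme buffer wells for full effect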
APE1 inh-2 = Confirmation qHTS Assay for Inhibitors of the Human Apurinic/apyrimidinic Endonuclease 1 (APE1) | shares compounds with APE1 inh-1 | purified APE1, fluorogenic abasic-site DNA cleavage | Potency, µM (top dose mostly 57.1 µM), for inactives: top-dose activity change, negative = inhibition, usual class: inhibitors | 750 tested, 44% active | AID 2572, 2010; further: potency means the concentration at half of the fitted maximal effect; on the % scale 0 is the no-effect control and ±100 the full control effect; nearly all actives have a fitted effect of over 30% in size
APE1 FP inh = qHTS FP-Based Assay for Inhibitors of the Human Apurinic/apyrimidinic Endonuclease 1 (APE1) | shares compounds with APE1 inh-1 | APE1 binding to TAMRA-labelled double-stranded DNA, fluorescence polarization displacement | Potency, µM (highest dose often 28.5 µM), for the others: at the top dose activity, negative = inhibition, most hits filed as inhibitors | 480 tested, 7% active | AID 2573, 2010; further: potency means the concentration at half of the fitted maximal effect; on the % scale 0 is the no-effect control and ±100 the full control effect
PGK validate = qHTS for inhibitors of Phosphogylcerate Kinase: Hit Validation Screen | AID 686980, 2013 | Potency, µM (top dose mostly 57.5 µM), inactives show at the top dose activity change, negative = inhibition, usual class: inhibitors | shares compounds with Pol kappa inh-1 | TbPGK coupled GAPDH assay, Kinase-Glo luminescence | 500 tested, 79% active; further: potency means the concentration at half of the fitted maximal effect; on the % scale 0 is the no-effect control and ±100 the full control effect; nearly all actives have a fitted effect of over 65% in size
Pol iota confirm = qHTS for Inhibitors of Polymerase Iota: Confirmatory Assay for Cherry-picked Compounds; shares compounds with Pol kappa inh-1; Pol iota primer extension, TAMRA/BHQ fluorescence; Potency, µM, actives largely listed as inhibitors; 1,500 tested, 77% active; further: potency means the concentration at half of the fitted maximal effect
GALK inh confirm = Confirmation Assay for Inhibitors of Human Galactokinase (GALK) | shares compounds with Pol eta inh-1 | purified GALK, Kinase-Glo ATP depletion luminescence | Potency, µM (doses to about 115 µM), without a hit: at the top dose activity, negative = inhibition, usual class: inhibitors | 150 tested, 70% active | AID 2015, 2009
Redox cycling = Confirmatory Assay for Inhibitors of Human Galactokinase (GALK): Phenol-HRP redox assay counterscreen; 150 tested, 40% active; Phenol red-HRP H2O2 redox cycling, absorbance 600 nm; Potency, µM (titrated, usually from 115 µM), for inactives: top-dose activity change, negative = H2O2 signal, actives largely listed as inhibitors; shares compounds with Pol eta inh-1
HEK293 viability = Secondary Assay for Inhibitors of Human Galactokinase (GALK): HEK-293 Cell Viability Assay; shares compounds with Pol eta inh-1; HEK-293 viability, ATP luminescence (CellTiter-Glo), 24/48 h; Potency, µM (series often up to 46.1 µM), without a hit: top-dose activity change, negative = cytotoxicity, actives largely listed as inhibitors; 170 tested, 10% active; further: potency means the concentration at half of the fitted maximal effect; on the % scale 0 is the no-effect control and ±100 the full control effect
Pol kappa inh-2 = qHTS for Inhibitors of Polymerase Kappa: Confirmatory Assay for Cherry-picked Compounds; 920 tested, 76% active; purified Pol-kappa, fluorescent strand-displacement substrate; AID 720501, 2013; shares compounds with Pol eta inh-1; Potency, µM, usual class: inhibitors; further: potency means the concentration at half of the fitted maximal effect
Pol eta inh-2 = qHTS for Inhibitors of Polymerase Eta: Confirmatory Assay for Cherry-picked Compounds. shares compounds with Pol eta inh-1. Pol eta primer extension, TAMRA/BHQ fluorescence, 10 min. Potency, µM, actives largely listed as inhibitors. 2,600 tested, 64% active. AID 720502, 2013; further: potency means the concentration at half of the fitted maximal effect
An asterisk follows results filed as active; ! = a repeat was not active; [ ] = remark or other dose. In the library only some 2.4% were active in any assay of this set; here they are far more common. The call rests on the fitted dose curve; in most records, active means well fitted curve in the direction sought with a large enough effect; inconclusive means small, poorly fitted or top-dose-only effect, or another doubt; inactive means no such curve, though single readings can be large; an effect the other way counts as inactive or inconclusive.

Results for CC(N)[C@H](O)c1ccc(O)c(O)c1 (some centres undefined) ?
Pol iota inh: 2.5µM*; Pol eta inh-1: 3.2µM*; Pol beta inh: 1.8µM*; Pol kappa inh-1: 3µM*; APE1 inh-1: 1µM*; APE1 dye cs: -11%[57.1 µM]; EndoIV counter: 43%[57.1 µM]; APE1 inh-2: -6%; APE1 FP inh: -3%[57.1 µM]; Pol iota confirm: 15*; Pol eta inh-2: 38*

Results for CCC(c1nnnn1C1CCCCC1)N1CCC2(CC1)C(=O)NCN2c1ccccc1 (centres undefined) ?
GLS inh: 30%

How did CC(=O)Nc1ccc(N=Cc2c(O)n(Cc3ccco3)c(=O)[nH]c2=O)cc1 do in these assays?
Pol iota inh: 45µM*; GLS inh: 1%; Pol eta inh-1: inconclusive; Pol beta inh: 25µM*; Pol kappa inh-1: inconclusive; APE1 inh-1: inconclusive; APE1 inh-2: -26%; Pol iota confirm: 60*; Pol kappa inh-2: inconclusive; Pol eta inh-2: 76*

Results for CN1CC[C@]2(c3cccc(O)c3)Cc3nc4ccccc4cc3C[C@H]2C1 ?
Pol beta inh: 32%; APE1 inh-1: 20%

What do the screens show for `O=C(O)Cn1cc(/C=C2\C(=O)NC(=O)N(Cc3ccco3)C2=O)c2ccccc21`?
Pol iota inh: 4.5µM*; GLS inh: inconclusive; Pol eta inh-1: 1.6µM*; Pol beta inh: 10µM*; Pol kappa inh-1: 20µM*; APE1 inh-1: 7.9µM*; APE1 dye cs: inconclusive; EndoIV counter: 22%; APE1 inh-2: 11µM*; APE1 FP inh: -3%; PGK validate: 8.2µM*; Pol iota confirm: 3.4*; Pol eta inh-2: 4.8*

What do the screens show for `CCC(C)n1c(O)c(C=NCCc2ccccc2)c(=O)[nH]c1=S` (centres undefined)?
Pol iota inh: 2%; GLS inh: -2%; Pol eta inh-1: 0%; Pol beta inh: 0%; Pol kappa inh-1: -2%; APE1 inh-1: inconclusive

Results for CCCN(CCC)CCc1ccc(O)c(O)c1 ?
Pol iota inh: -2%[58.9 µM]; Pol eta inh-1: -5%[57.1 µM]; Pol beta inh: 4%[57.1 µM]; Pol kappa inh-1: 1%[60.1 µM]; APE1 inh-1: 0%

How did O=c1c(O)c(-c2ccc(O)c(O)c2)oc2cc(O)cc(O)c12 do in these assays?
Pol iota inh: 0.56µM*; GLS inh: 0%; Pol eta inh-1: 0.71µM*; Pol beta inh: 0.2µM*; Pol kappa inh-1: 0.95µM*; APE1 inh-1: 1.3µM*!; EndoIV counter: -63%[57.1 µM]; APE1 inh-2: -37%; PGK validate: inconclusive; Pol iota confirm: 15*; GALK inh confirm: 42µM*; Redox cycling: -2%; HEK293 viability: inconclusive; Pol kappa inh-2: 3*; Pol eta inh-2: 12*

Screens (PubChem)
